Source: PubChem
FadD28 binding – inhibitors of FadD28 bisubstrate probe binding, primary screen, biochemical, fluorescence polarization, single point | Mycobacterium tuberculosis FadD28 fatty-acid-AMP ligase | inhibition, % at 12.5 µM | 0.22% of 360,000 active; in the data active means inhibition above about 8.5%, passing the limit was not always enough; inconclusive means no clear call, values can overlap the other calls
PrP 5UTR inh – inhibition of PrP 5' UTR reporter expression. inhibition, % (concentration not given with the values). AID 488862, 2010. cell-based PrP 5' UTR mRNA reporter, plate reader. 0.35% of 340,000 active; in the data active means inhibition above about 52%
PriA SSB inh – inhibitors of Klebsiella pneumoniae PriA binding to SSB C-terminal tail, primary screen, biochemical, AlphaScreen; AlphaScreen SSBct-PriA binding, biotinylated peptide; inhibition, % at 33 µM; 0.6% of 430,000 active; in the data active means inhibition mostly above about 37%, no sharp cut-off; inactive means mostly below about 20%
Vc quorum ag – inducers of Vibrio cholerae quorum light production without autoinducers, primary screen, BH1578 luxS cqsA deficient, single point; 0.16% of 350,000 active; V. cholerae BH1578 lux reporter, luminescence, 6 h; activation, % at 18.7 µM; AID 588436, 2011; in the data active means activation mostly above about 9.7%, no sharp cut-off; inconclusive means no clear call, values can overlap the other calls; inactive means mostly below about 3.7%
PrPC surface inh – inhibitors of human cell surface prion protein PrPC, primary screen, cell-based, TR-FRET; inhibition, % at 13.8 µM; 0.43% of 370,000 active; TR-FRET read-out; Major prion protein (Homo sapiens), P04156; in the data active means inhibition above about 24%
A number is an active result; . = inactive; ? = inconclusive; / = not tested or not shown; + = active, no number; ! = repeats disagree. Hits are enriched below; roughly 1.4% of the tested compounds scored in any of these assays.

SMILES | FadD28 binding | PrP 5UTR inh | PriA SSB inh | Vc quorum ag | PrPC surface inh
O=C(NN=Cc1ccccc1C(=O)O)c1cccc(S(=O)(=O)N2CCOCC2)c1 | / | / | . | / | /
Cc1cc(=O)n2nc(N3CCCC(C(=O)N4CCc5ccccc54)C3)sc2n1 (stereo unspecified) | . | . | . | 17 | /
CN1CCN(c2ccc(C(=O)c3ccc(Br)cc3)cc2[N+](=O)[O-])CC1 | . | . | 43 | . | .
CCOc1ccc2nc(NC(=O)Cc3csc(NC(=O)c4ccco4)n3)sc2c1 | / | / | . | / | /
COc1ccc(S(=O)(=O)NCc2ccco2)cc1C(=O)O | / | / | 38! | / | /
O=C(CCc1c[nH]c2ccccc12)NN=Cc1ccc2c(c1)OCO2 | / | / | . | / | /
CNc1nc(-c2ccccn2)cs1 | / | / | 118 | / | /
COc1cc(C2c3cccn3CCN2S(=O)(=O)c2ccccc2[N+](=O)[O-])cc(OC)c1OC (stereo unspecified) | / | / | . | / | /
Cc1nnc(NNC(=O)C2CCCCC2)[nH]c1=O | / | / | . | / | /
Oc1c(N=Nc2nn[nH]n2)ccc2ccccc12 | 30 | / | / | / | .
CSc1ncccc1C(=O)NCC[C@H](O)c1cc(C)oc1C | / | / | . | / | /
CN(C)S(=O)(=O)c1cccc(NC(=S)NN=Cc2cc(Br)ccc2O)c1 | / | / | 47 | / | /
O/N=C\Cc1[nH]c2ccccc2c1-c1ccccc1 | / | / | . | / | /
CCCN1CCCc2cc(CCNS(=O)(=O)c3ccc(OCC)c(C)c3)ccc21 | / | / | 56 | / | /
CC(C(=O)Nc1ccc(F)c(F)c1F)N(C)CC(=O)Nc1ccccc1Br (stereo unspecified) | . | . | . | . | .
S=C(NN=Cc1ccccn1)N(Cc1ccccn1)Cc1ccccn1 | . | . | 96 | / | .
COc1cccc(C(=O)N/N=c2/oc3ccccc3cc2C(N)=O)c1 | . | . | / | . | .
COc1ccc(S(=O)(=O)NN(C)C)cc1N(C)S(=O)(=O)c1ccc(Cl)cc1 | . | . | . | . | .
NNc1nc(Nc2ccc([N+](=O)[O-])cc2)nc(N2CCCCCC2)n1 | . | . | 54 | . | .
C[C@H]1CN(C)CCN1CC1CCN(C(=O)NCc2cccs2)CC1 | / | / | . | / | /
COC(=O)c1ccccc1SCc1csc(C)n1 | . | . | . | . | .
COc1ccc(OC)c(-c2ccc(N3CCN(C(=O)Cc4cccs4)CC3)nn2)c1 | / | / | . | / | /
O=[N+]([O-])c1cc2c(cc1C=Nc1ccccc1)OCO2 | . | . | . | . | /
O=C(O)CCC(=NNc1ccccc1[N+](=O)[O-])c1cccs1 | / | / | 42 | / | /
Cn1c(=O)c2cc(C(=O)O)[nH]c2n(C)c1=O | / | / | . | / | /
SMILES | FadD28 binding | PrP 5UTR inh | PriA SSB inh | Vc quorum ag | PrPC surface inh
O=C(NCc1ccc(Cl)cc1)C(=O)NCC(O)c1cccs1 (stereo unspecified) | / | / | . | / | /
CON=Cc1ccc(Sc2ccccc2N)c([N+](=O)[O-])c1 | / | / | 52 | / | /
CC(C)=NNC(=O)CNC(=O)c1ccccc1Br | / | / | . | / | /
O=[N+]([O-])c1ccc(-[n+]2nc(-c3ccccc3)nn2-c2ccccc2)cc1 | . | . | 101 | . | .
COc1ccc(-c2csc(NC(=O)/C=C/c3ccc([N+](=O)[O-])cc3)n2)cc1OC | / | / | 69 | / | /
COc1cc(NC(=O)Nc2ccccc2)c(OC)cc1NC(=O)CN1CCCCC1 | . | . | 42 | . | .
COC(=O)c1cc(C(=O)NCC2CCCCC2)cc([N+](=O)[O-])c1 | . | . | . | . | .
CCCN1CCCc2cc(CCNS(=O)(=O)c3ccc(OCC)c(F)c3)ccc21 | / | / | 39 | / | /
Nc1ccccc1Nc1cc(-c2ccccc2)nn1-c1ccccc1 | . | . | 60 | . | .
CCCN1CCCc2cc(CCNS(=O)(=O)c3ccc(OC)c(F)c3)ccc21 | / | / | 66 | / | /
O=C(NCCS(=O)(=O)N1CCN(CCc2ccccc2)CC1)c1cccc(Cl)c1 | / | / | . | / | /
C[C@@H]1CN([C@H](C)CO)C(=O)c2cc(NC(=O)Nc3ccc(C(F)(F)F)cc3)ccc2O[C@H]1CN(C)S(=O)(=O)c1cccs1 | 21 | . | . | . | .
COCc1nc(-c2ccccn2)n[nH]1 | / | / | 68 | / | /
CC(=O)c1c(C)[nH]c(C(=O)NC2CCSc3ccccc32)c1C (stereo unspecified) | . | . | 45 | . | .
Cc1ccc(NC(=O)CN2C(=O)S/C(=C\c3cc(C)n(-c4cccc(C(=O)O)c4)c3C)C2=O)cc1 | 43 | . | . | . | .
CS(=O)(=O)C1CCN(C(=O)c2ccc(Cl)s2)CC1 | / | / | . | / | /
Cc1nnc(NN=Cc2cc([N+](=O)[O-])c(N3CCC(C)CC3)cc2N2CCC(C)CC2)n1N | / | / | 42 | / | /
O=[N+]([O-])c1ccccc1NC(=S)NN=Cc1ccc(O)c(O)c1 | / | / | 42 | / | /
C=CCn1c(Cc2csc(N)n2)nnc1SCC(=O)Nc1ccccc1C(F)(F)F | . | . | 74 | . | .
Cc1ccc(Nc2cc(C)nc(N3CCN(C(=O)c4c(F)cccc4F)CC3)n2)cc1 | / | / | . | / | /
CCC1CCc2c(c3ccccc3[nH]c2=O)O1 (stereo unspecified) | . | . | 87 | . | .
CCCCNC(=O)c1sc(=S)n2c1[nH]c(=O)c1ccccc12 | 24 | . | . | . | .
COC(=O)c1sc(-c2ccccc2)cc1NC(=O)Cc1ccccc1 | / | / | . | / | /
CO[C@@]12[C@H](COC(N)=O)C3=C(C(=O)C(C)=C(N)C3=O)N1C[C@@H]1N[C@@H]12 | . | . | . | 58 | .
CCOc1ccc(CC(=O)N2CCN(c3ccc(N4CCOCC4)nn3)CC2)cc1OCC | . | . | 54 | . | .
